Sampled rows, rich in hits. Any-hit rate of the full collection: about 7.5%.
Vaccinia mCherry = vaccinia inhibition (mCherry reporter); AID 720579; Vaccinia virus mCherry reporter infection, fluorescence; Potency, µM (top dose mostly 36.5 µM), without a hit: at the highest dose activity change, negative = inhibition, hits mostly inhibitors; 0.63% of 310,000 active; calls by dose curve; tested in A549 cells; also: potency is read from the fitted curve at half-maximal effect; nearly all actives have a fitted effect of over 35% in size
FMDV antiviral = antivirals against foot and mouth disease virus; FMDV antiviral cell-based qHTS; Potency, µM (doses to about 57.9 µM), for inactives: at the top dose activity change, negative = inhibition, actives largely listed as inhibitors; 1.2% of 410,000 active; calls by dose curve; tested in HEK293T cells; also: read-out not given here; potency is read from the fitted curve at half-maximal effect; nearly all actives have a fitted effect of over 45% in size
Giardia FBPA inh = blocks Giardia fructose-bisphosphate aldolase activity; A8B2U2; Potency, µM (doses to about 59.6 µM), inactives show at the top dose activity, negative = inhibition, usual class: inhibitors; AID 2451; 0.71% of 290,000 active; purified Giardia FBPA; also: potency is read from the fitted curve at half-maximal effect; nearly all actives have a fitted effect of over 55% in size
Target sequence (A8B2U2 whole entry, looked up): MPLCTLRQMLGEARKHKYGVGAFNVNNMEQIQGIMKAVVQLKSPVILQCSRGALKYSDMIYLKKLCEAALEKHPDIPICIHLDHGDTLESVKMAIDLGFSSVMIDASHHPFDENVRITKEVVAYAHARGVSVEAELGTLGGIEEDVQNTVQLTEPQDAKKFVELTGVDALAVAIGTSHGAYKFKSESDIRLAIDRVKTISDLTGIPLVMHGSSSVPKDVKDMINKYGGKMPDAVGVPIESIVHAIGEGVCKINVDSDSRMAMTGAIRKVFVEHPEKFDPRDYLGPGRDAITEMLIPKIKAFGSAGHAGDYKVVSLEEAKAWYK
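40 nM FBPA preincubated 10 min at RT with compound (up to 57.5 uM final), then substrate plus GAPDH/TPI/NAD/arsenate coupling and diaphorase/resazurin added. Fluorescence read after 20 min at RT, 525/598 nm.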
HCMV antiviral = blocks human cytomegalovirus replication; activity change, negative = inhibition, % at 57.5 µM; HFF cells, HCMV-luciferase reporter, 72 h; stronger effect = lower value; AID 1259415; 4.5% of 410,000 active; in the data active = activity change below about -60%; inconclusive = no clear call, values can overlap the other calls; inactive = above about -39%
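Compounds were evaluated in HFFs infected with an HCMV luciferase reporter virus (MOI 1 PFU/cell). Luciferase in lysates collected 72 h post infection served as the replication measure.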
HCV inhibitor = blocks hepatitis C virus; Huh7.5.1 HCVcc-Cre infection, luciferase reporter, 44 h; Potency, µM (highest dose often 41.8 µM), for inactives: at the highest dose activity change, negative = inhibition, most hits filed as inhibitors; 3.4% of 340,000 active; also: potency is read from the fitted curve at half-maximal effect
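Infectious HCVcc-Cre (~0.5 moi) was added to cells just after compound, with cells seeded 4 h earlier at 1,000 per well. Luciferase activity after 44 h culture reported infection; substrate was incubated 15 min at room temperature before reading.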
VACV Venus inh = vaccinia inhibition (Venus reporter); Vaccinia virus Venus reporter expression, fluorescence; Potency, µM (highest dose often 36.5 µM), for the others: at the highest dose activity change, negative = inhibition, most hits filed as inhibitors; AID 720580; 0.46% of 330,000 active; calls by dose curve; tested in A549 cells; also: potency is read from the fitted curve at half-maximal effect; nearly all actives have a fitted effect of over 30% in size
Active calls of the source: *; i = inactive; u = inconclusive; x = no result given; [ ] = remark or other dose. Unless noted, calls follow the shape of the dose curve; as a rule, active = well fitted curve in the direction sought with a large enough effect; inconclusive = small, poorly fitted or top-dose-only effect, or another doubt; inactive = no such curve, though single readings can be large; an effect the other way counts as inactive or inconclusive. % is scaled to controls: 0 for no effect and ±100 for the full control effect.

SMILES	Vaccinia mCherry	FMDV antiviral	Giardia FBPA inh	HCMV antiviral	HCV inhibitor	VACV Venus inh
COc1ccc(NC(=O)c2cc(C)nc3ccccc23)cc1S(=O)(=O)N1CCOCC1	-3%	-12%	x	26	u	-15%
CCN(CC)CCN(C)C(=O)c1[nH]c(C(F)(F)F)nc1-c1ccccc1	29%	-16%	x	-99*	x	0%
CCc1c(C)c2ccc(O)c(CN3CCN(c4ccccc4)CC3)c2oc1=O	-19%	u	x	-61*	x	-17%
COc1ccccc1-c1ccnc(-n2ncc(C(=O)NCc3ccncc3)c2C)n1	u	-7%	x	x	x	-18%
OC(CNc1ccnc2cc(Cl)ccc12)CNC1CCCCC1 (stereo not drawn)	-15%	-16%	x	-78*	u	u
COc1ccc(-c2c3c(nc4sc(C(=O)Nc5ccccc5)c(N)c24)CCC3)cc1	-12%	0%	x	37	-7%	-4%
Cc1cc(SCC(=O)Nc2ccc(O)cc2)n2nc(C)c(-c3ccccc3)c2n1	i	-24%	0%	-62*	u	-16%
COc1ccc(S(=O)(=O)NCC(c2ccco2)N2CCN(c3ccc(F)cc3)CC2)cc1C (stereo not drawn)	-22%	-25%	x	-25	x	-19%
CCCc1cc(=O)oc2c3c(cc(OCC(=O)N[C@@H](C)C(=O)O)c12)OC(C)(C)CC3	-4%	-8%	-6%	-31	20%	-3%
CC(=O)Nc1ccc(C)cc1	-9%	-25%	x	-17	-14%	-10%
COc1ccc(NS(=O)(=O)c2ccc(N3CCOCC3)c(NC(=O)c3cccc(F)c3)c2)cc1	u	48%	1%	-78*	-45%	-23%
O=C(NCCc1ccccc1)N1c2ccccc2Sc2ccccc21	-14%	28µM*	-3%	-11	u	-30%
Cc1c(C(=O)Nc2nnc(C(F)(F)F)s2)oc2ccccc12	-14%	36%	u	-85*	x	-19%
Nc1ncnc(N2CCc3ccccc32)c1[N+](=O)[O-]	i	-16%	0%	-83*	-9%	-5%
COc1ccc(N2C(=O)NC(NS(=O)(=O)c3ccc(NC(C)=O)cc3)(C(F)(F)F)C2=O)cc1 (stereo not drawn)	-10%	-8%	8%	-7	15%	-11%
CCN(CC)CCn1c(SCC(=O)Nc2cccc(OC)c2)nc2c(sc3ccccc32)c1=O	-17%	-16%	-5%	-37	1.8µM*	-10%
CC(Sc1nc2ccccc2c(=O)n1C)C(=O)Nc1ccc2c(c1)OCCO2 (stereo not drawn)	x	u	x	-80*	10µM*	x
CC(=O)Nc1sc(C)c(C)c1C(=O)OCC(=O)N(CC(C)C)c1c(N)n(Cc2ccccc2)c(=O)[nH]c1=O	14%	-10%	x	-31	5µM*	0%
COc1cc(OC)c2nc(-c3cc4c(c(OC)c3)OCCN(C(=O)C(C)c3n[nH]c(=O)c5ccccc35)C4)cc(C)c2c1 (stereo not drawn)	i	-9%	x	x	x	-12%
COc1cccc(CNC(=O)CCCn2ccc3cc(S(=O)(=O)N4CCCC4)ccc32)c1	u	-14%	19%	-26	u	-23%
O=C(Nc1ccc(F)cc1)Nc1nnc(-c2ccncc2)s1	-20%	u	x	-95*	25µM*	-14%
Cc1ccccc1OCc1ccc(-c2nc(C#N)c(NCCCN(C)C)o2)o1	-12%[7.34 µM]	-3%	x	u	x	-12%[7.34 µM]
CC1CCC(CN2C(Nc3ccccc3)=NC[C@@H]2Cc2ccccc2)CC1 (stereo partly drawn)	u	-19%	x	36	7.9µM*	-29%
CCOc1cc(/C=C/C(=O)c2ccc3c(c2)OCCO3)ccc1OCC(=O)N(C)C	10µM*	14µM*	-3%	-77*	u	10µM*
CC(C)CNC(=O)CSc1nc(-c2cccs2)cc(C(F)(F)F)n1	i	u	1%	-68*	-28%	-9%
SMILES	Vaccinia mCherry	FMDV antiviral	Giardia FBPA inh	HCMV antiviral	HCV inhibitor	VACV Venus inh
Cc1cccc(NC(=O)Nc2ccccc2)n1	i	28%	-3%	-65*	-8%	-8%
CCOc1ccccc1NC(=O)c1ccccc1NC(=O)c1ccco1	1%	-3%	-1%	24	-21%	-2%
O=C1C(=O)c2c(C(=O)c3ccccc3)coc2-c2ccccc21	u	-1%	3.2µM*	-93*	11µM*	u
CC(C)n1cc(/C=N/Nc2ccc(C(=O)O)cc2)c2ccccc21	-21%	3.5µM*	1%	-39	-3%	-16%
COc1ccccc1NS(=O)(=O)c1cc([N+](=O)[O-])ccc1N/N=C/c1c(C)[nH]c2ccccc12	-27%	-4%	-2%	17	u	-5%
CCc1ccc(NC(=O)c2nc(S(=O)(=O)Cc3ccccc3)ncc2Cl)cc1	x	x	-20%	-100*	x	x
O=C(Cn1nnc(-c2ccc(F)cc2)n1)Nc1cccc(S(=O)(=O)N2CCCC2)c1	x	-25%	x	-60*	22µM*	x
COc1ccc2[nH]c3c(NCCN4CCCCC4)ncnc3c2c1	x	x	5%	x	x	x
COc1ccc(NC(=O)c2ccccc2-c2ccc(C(F)(F)F)cc2)cc1S(=O)(=O)N1CCOCC1	u	41%	1%	-67*	1%	u
CCOc1ccc2nc(NC(=O)CSc3nc4cccnc4n3C)sc2c1	u	-27%	2%	-30	u	u
COc1ccc(N2CCN(C(=O)NCc3ccc(OC)c(Cl)c3)CC2)cc1	u	5%	3%	u	7%	1%
CCOC(=O)NC(=S)Nc1cccc(C)n1	i	-7%	x	-63*	x	-10%
COc1ccc(Nc2nc(-c3ccccc3)nc3ccccc23)cc1S(=O)(=O)N1CCOCC1	x	u	-11%	-60*	22µM*	x
Cc1cccc(-n2nc(C)cc2N)c1	x	13%	-10%	27	6%	x
Cn1c(=O)cc(OCCCC(=O)NCc2ccccn2)c2ccccc21	x	0%	2%	180	14%	x
Cc1cccc(Nc2nc(-c3ccncc3)cs2)c1	x	5%	-10%	37	u	x
O=S1(=O)CCN(CCc2ccccc2)CC1	-16%	-14%	x	-23	x	-3%
CC(=O)N1Cc2cc(C(=O)NCC(F)(F)F)nc(-c3cccc(-c4cc5ccccc5o4)c3)c2[C@H]1CCO	u	-2%	x	-2	x	-25%
COC(=O)c1[nH]c2cc(OC)ccc2c1NC(=O)CCN1CCN(c2cccc(C)c2C)CC1	x	40µM*	-6%	8	6.3µM*	u
CC(C)(C)[Si](C)(C)OCc1ccc(-c2c3c(cc4ccc(Cl)cc24)CCC3=O)cc1	x	x	x	1	x	x
Cc1cc(NC(=O)CSc2nnc(-c3ccco3)n2C)no1	x	-13%	x	-60*	31%	x
